The nature of assay [1]: Confirmation and Secondary Assay for Modulators of Hemoglobin Beta Chain Splicing at IVS2 654 locus (AID 910).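 Further: HeLa cells stably carrying EGFP split by mutant beta-globin IVS2-654 intron.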 In outline: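 HeLa cells stably expressing EGFP interrupted by β-globin IVS2-654 intron, seeded overnight in Opti-MEM/2% FCS, then treated 2 days at 37 °C. Restored splicing read as total peak GFP intensity per well by laser scanning cytometry (488 nm excitation, 500–520 nm emission); 500 nM antisense PNA as control.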

Assay [2] can be described thus: Confirmation and Secondary Assay for Modulators of Hemoglobin Beta Chain Splicing at IVS2 705 locus (AID 930).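 Further: HeLa cells stably expressing the EGFP-705 splicing reporter; GFP fluorescence per well restored by corrected splicing of the IVS2-705 intron in EGFP; series mostly up to about 46 µM.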 In outline:
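Per-well GFP, captured at 1 x 8 µm resolution with 488 nm excitation, served as the read-out for HeLa EGFP-705 cells incubated 2 days with test compound versus DMSO.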

Assay [3] has as its target Guanine nucleotide-binding protein G(i) subunit alpha-1 (Homo sapiens) (UniProt P63096). Description: qHTS Assay for Inhibitors of RGS12 GoLoco Motif Activity (Green Fluorophore) (AID 879).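 Further: negative values mean loss of peptide binding seen as reduced polarization.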 In outline:
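Fluorescence polarization assay: 50 nM Gαi1 with 10 nM FITC-labeled RGS12 GoLoco peptide in 10 mM Tris pH 7.5, 150 mM NaCl, 0.1 mM GDP, 0.05% NP40, 10 min at room temperature with compound.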
On the technique in general: qHTS replaces the single test concentration by a dilution series.

Assay [4] can be described thus: qHTS Assay for Identification of Small Molecule Agonists for Thrombopoietin (TPO) Signaling Pathway (AID 917). The method, boiled down: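 Luminescence from a Glycoprotein IIb promoter–driven luciferase reporter served as read-out in murine Ba/F3 cells carrying the human TPO receptor. Cells, deprived of IL-3 overnight, received compounds with 26 pM TPO and were incubated 24 hrs at 37 C.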

In assay [5] the target is Muscarinic acetylcholine receptor M1 (Rattus norvegicus) (UniProt P08482). Description: qHTS Assay for Antagonists of Acetylcholine Muscarinic M1 Receptor: Measurement of IP-One Response (AID 944). Further: nearly all actives have a fitted effect of over 75% in size. The method, boiled down:
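M1-CHO (rat), 2000 cells/well, overnight recovery; cpd 10 min; carbachol EC80 (200 nM), 30 min, HEPES buffer + 50 mM LiCl pH 7.4; IP-One HTRF, Ex 337, Em 620/665 nm.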

Assay [6] has as its target Pyruvate kinase (Leishmania mexicana) (UniProt Q27686). In words: qHTS Validation Assay for Inhibitors of Leishmania Mexicana Pyruvate Kinase (AID 945). The method, boiled down: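 An endpoint luciferase assay: 0.2 nM LmPYK E451W turns over 0.5 mM PEP with 0.1 mM ADP for 1 h at room temperature, pH 7.2, before PKLight addition. Values are normalized to DMSO-only wells.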

Assay [7] is described as follows: qHTS Assay for Identification of Small Molecule Antagonists for Thrombopoietin (TPO) Signaling Pathway (AID 918). Further: potency means the concentration at half of the fitted maximal effect; nearly all actives have a fitted effect of over 60% in size. Conditions: TPO-dependent cell signaling reporter, antagonist mode. The method, boiled down:
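Ba/F3 (murine, hTPO-R, GPIIb-luc reporter); overnight IL-3 withdrawal; cpd + TPO 26 pM final (EC50); 24 h 37 C/5% CO2; Steadylite luminescence after 10 min RT.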

The nature of assay [8]: MultiTox-Fluor Cytotoxicity Assay - LYMP1-001 - Dead Cells (AID 946). Further: potency means the concentration at half of the fitted maximal effect. In outline:
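Cytotoxicity as increased dead-cell protease fluorescence (bis-AAF-R110, 485/520 nm), read 60 min after MultiTox-Fluor reagent. Human lymphoblastoid line exposed 16 h; Hill-fitted AC50, with DMSO as 0% and 15 uM tetraoctylammonium bromide as 100%.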

The target of assay [9] is Cytochrome P450 2C9 (Homo sapiens) (UniProt P11712). Description: qHTS Assay for Inhibitors and Substrates of Cytochrome P450 2C9 (AID 883). Further: nearly all actives have a fitted effect of over 60% in size. Further: potency means the concentration at half of the fitted maximal effect. In outline:
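10nM CYP2C9 + 100uM Luciferin-H (=KM), 25mM KPO4; cpd 10 min 37C; NADPH regen, 60 min 37C; stop/detect with P450 Glo-Buffer 20 min; luminescence. Norm. to 57uM sulphaphenazole as full inhibition.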

Assay [10] has as its target Cytochrome P450 3A4 (Homo sapiens) (UniProt P08684). Description: qHTS Assay for Inhibitors and Substrates of Cytochrome P450 3A4 (AID 884). Further: nearly all actives have a fitted effect of over 50% in size. Further: potency means the concentration at half of the fitted maximal effect. In outline:
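20 nM human CYP3A4 with 25 uM Luciferin-PPXE (at KM) in 200 mM KPO4, preincubated 10 min with compound; NADPH regeneration started a 60 min RT reaction. Luciferin detected by luminescence, normalized to 57 uM ketoconazole as full inhibition.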

Assay [11] shares this target. In words: qHTS Assay for Activators of Cytochrome P450 3A4 (AID 885). Further: nearly all actives have a fitted effect of over 65% in size. In outline: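 Signal was normalized against complete inhibition by 57 uM ketoconazole. The reaction used 20nM CYP3A4 with 25uM Luciferin-PPXE, 10-min compound preincubation and a 60-min NADPH-supported step at RT.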
The target in assay [12] is Cytochrome P450 2C19 (Homo sapiens) (UniProt P33261). Description: qHTS Assay for Inhibitors and Substrates of Cytochrome P450 2C19 (AID 899). Further: potency means the concentration at half of the fitted maximal effect; nearly all actives have a fitted effect of over 60% in size. The method, boiled down: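 Luminescent read-out of luciferin formed from Luciferin-H EGE (10uM, equal to KM). Enzyme 5nM in 50mM KPO4; compound added, 10 min at 37C, then NADPH regenerating system for 60 min at 37C. Full inhibition defined by 57uM ketoconazole.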
Chain of Cytochrome P450 2C19 (Homo sapiens) (P33261 whole entry, looked up): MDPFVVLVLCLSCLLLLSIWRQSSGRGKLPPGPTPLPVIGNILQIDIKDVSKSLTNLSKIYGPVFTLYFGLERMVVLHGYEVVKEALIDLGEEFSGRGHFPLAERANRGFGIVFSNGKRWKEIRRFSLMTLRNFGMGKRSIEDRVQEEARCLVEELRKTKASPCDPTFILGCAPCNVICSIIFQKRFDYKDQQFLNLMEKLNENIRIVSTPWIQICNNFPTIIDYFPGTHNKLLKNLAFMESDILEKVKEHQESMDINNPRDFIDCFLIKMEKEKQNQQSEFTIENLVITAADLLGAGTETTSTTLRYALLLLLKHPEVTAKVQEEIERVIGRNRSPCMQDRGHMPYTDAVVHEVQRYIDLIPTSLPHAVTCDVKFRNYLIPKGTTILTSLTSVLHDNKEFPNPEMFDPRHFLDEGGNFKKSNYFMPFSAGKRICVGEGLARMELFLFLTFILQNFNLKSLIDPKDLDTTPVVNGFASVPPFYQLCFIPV

The target in assay [13] is Cytochrome P450 2D6 (Homo sapiens) (UniProt P10635). In words: qHTS Assay for Inhibitors and Substrates of Cytochrome P450 2D6 (AID 891). Further: nearly all actives have a fitted effect of over 60% in size. Further: potency means the concentration at half of the fitted maximal effect. In outline:
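Human CYP2D6 (5 nM) with 30 uM Luciferin-ME EGE (at Km) in 100 mM KPO4, compound preincubated 10 min, then NADPH regeneration system for 60 min at room temperature. Luciferin read by luminescence; normalized to 1.43 uM quinidine.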

Assay [14] in a line: qHTS Assay for Identification of Small Molecule Antagonists for NFkB Signaling Pathway (AID 895; active means well fitted inhibition curve with a large enough effect in the signal ratio, with a control signal flat, not every such curve was filed as active; the % refers to the signal ratio; further: potency means the concentration at half of the fitted maximal effect). In outline:
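ME-180 NFkB-bla cells (beta-lactamase under NFkB response element), plated overnight, treated with compound then 10 pM TNF alpha (about EC50) for 5 hrs at 37 C. LiveBLAzer FRET read at 460/530 nm emission, 405 nm excitation.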

In assay [15] the target is Muscarinic acetylcholine receptor M1 (Rattus norvegicus) (UniProt P08482). In words: qHTS Assay for Antagonists of Acetylcholine Muscarinic M1 Receptor: Kinetic Measurement of Intracellular Calcium Response (AID 943).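 Further: Fluo-4 calcium signal as peak divided by basal fluorescence over 4 min; series mostly up to about 35 µM; nearly all actives have a fitted effect of over 75% in size.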 The method, boiled down: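 Rat M1-CHO cells, 2000/well, overnight → Fluo-4 no-wash dye with probenecid, 1 h 37C → compound 10 min, room temp → basal read 6 s → carbachol EC80 (100 nM) → 4 min kinetic read; peak/basal.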
Chain of Muscarinic acetylcholine receptor M1 (Rattus norvegicus) (P08482 whole entry, looked up): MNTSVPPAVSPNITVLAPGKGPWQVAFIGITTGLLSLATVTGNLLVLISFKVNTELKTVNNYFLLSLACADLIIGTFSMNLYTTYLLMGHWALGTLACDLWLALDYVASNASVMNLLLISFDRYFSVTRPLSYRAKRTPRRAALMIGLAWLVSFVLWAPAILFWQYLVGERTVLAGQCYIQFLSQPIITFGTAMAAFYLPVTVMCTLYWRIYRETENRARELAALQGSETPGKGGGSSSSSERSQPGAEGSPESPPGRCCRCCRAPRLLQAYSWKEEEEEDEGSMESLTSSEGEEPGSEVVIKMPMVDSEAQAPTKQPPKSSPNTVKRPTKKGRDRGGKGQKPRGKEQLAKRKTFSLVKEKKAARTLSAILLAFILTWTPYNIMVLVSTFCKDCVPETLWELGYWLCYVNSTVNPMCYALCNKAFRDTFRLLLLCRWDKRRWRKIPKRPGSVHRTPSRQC

“And” between values parts separate entries of the source, which are not always exact repeats. Equal values may be shown once. Results filed as inconclusive are left out. Some structures have more than one record in an assay (separate samples or runs), and their calls can disagree. The source made the active and inactive calls. Unless noted, the call rests on the fitted dose curve; in most records, active means well fitted curve in the direction sought with a large enough effect; inconclusive means small, poorly fitted or top-dose-only effect, or another doubt; inactive means no such curve, though single readings can be large; an effect the other way counts as inactive or inconclusive.

Chain of Cytochrome P450 3A4 (Homo sapiens) (P08684 whole entry, looked up): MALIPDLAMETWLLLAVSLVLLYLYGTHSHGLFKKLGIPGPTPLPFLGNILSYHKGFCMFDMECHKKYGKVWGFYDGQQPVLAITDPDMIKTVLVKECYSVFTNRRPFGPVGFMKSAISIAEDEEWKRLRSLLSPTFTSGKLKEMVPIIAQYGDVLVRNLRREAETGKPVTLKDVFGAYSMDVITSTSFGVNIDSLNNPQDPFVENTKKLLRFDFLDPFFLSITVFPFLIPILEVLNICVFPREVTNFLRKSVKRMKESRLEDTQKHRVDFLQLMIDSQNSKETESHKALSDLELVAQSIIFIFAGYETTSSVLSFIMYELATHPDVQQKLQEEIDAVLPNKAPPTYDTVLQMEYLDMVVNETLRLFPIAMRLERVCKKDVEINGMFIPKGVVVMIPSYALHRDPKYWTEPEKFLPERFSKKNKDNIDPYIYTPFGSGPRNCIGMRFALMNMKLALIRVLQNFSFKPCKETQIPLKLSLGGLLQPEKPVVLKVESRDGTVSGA
Chain of Cytochrome P450 2C9 (Homo sapiens) (P11712 whole entry, looked up): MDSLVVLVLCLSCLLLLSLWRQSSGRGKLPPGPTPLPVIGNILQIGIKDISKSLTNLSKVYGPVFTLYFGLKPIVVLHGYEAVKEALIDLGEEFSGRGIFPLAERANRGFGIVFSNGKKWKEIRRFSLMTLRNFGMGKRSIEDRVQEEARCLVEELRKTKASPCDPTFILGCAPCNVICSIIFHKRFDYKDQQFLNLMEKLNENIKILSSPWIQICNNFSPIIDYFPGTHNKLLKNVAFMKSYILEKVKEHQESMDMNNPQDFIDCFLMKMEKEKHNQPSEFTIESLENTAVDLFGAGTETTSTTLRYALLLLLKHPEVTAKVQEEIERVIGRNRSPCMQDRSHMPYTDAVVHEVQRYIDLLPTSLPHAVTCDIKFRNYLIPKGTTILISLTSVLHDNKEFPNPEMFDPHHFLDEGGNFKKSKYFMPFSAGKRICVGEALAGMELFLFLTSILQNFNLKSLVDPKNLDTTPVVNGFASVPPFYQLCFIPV
Chain of Pyruvate kinase (Leishmania mexicana) (Q27686 2-499 E452W): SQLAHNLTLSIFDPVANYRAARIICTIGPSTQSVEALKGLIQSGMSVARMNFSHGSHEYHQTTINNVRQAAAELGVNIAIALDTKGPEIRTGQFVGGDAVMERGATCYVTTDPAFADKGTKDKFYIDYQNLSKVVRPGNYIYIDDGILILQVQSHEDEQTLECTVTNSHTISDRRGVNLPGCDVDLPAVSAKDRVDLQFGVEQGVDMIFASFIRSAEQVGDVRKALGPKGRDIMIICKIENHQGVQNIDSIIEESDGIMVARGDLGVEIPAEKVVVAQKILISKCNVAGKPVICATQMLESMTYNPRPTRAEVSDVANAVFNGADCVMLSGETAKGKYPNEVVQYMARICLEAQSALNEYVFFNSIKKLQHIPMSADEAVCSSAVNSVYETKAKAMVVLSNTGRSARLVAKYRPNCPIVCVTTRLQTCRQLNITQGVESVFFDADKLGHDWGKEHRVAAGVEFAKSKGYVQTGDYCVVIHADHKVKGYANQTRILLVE
Chain of Guanine nucleotide-binding protein G(i) subunit alpha-1 (Homo sapiens) (P63096 whole entry, looked up): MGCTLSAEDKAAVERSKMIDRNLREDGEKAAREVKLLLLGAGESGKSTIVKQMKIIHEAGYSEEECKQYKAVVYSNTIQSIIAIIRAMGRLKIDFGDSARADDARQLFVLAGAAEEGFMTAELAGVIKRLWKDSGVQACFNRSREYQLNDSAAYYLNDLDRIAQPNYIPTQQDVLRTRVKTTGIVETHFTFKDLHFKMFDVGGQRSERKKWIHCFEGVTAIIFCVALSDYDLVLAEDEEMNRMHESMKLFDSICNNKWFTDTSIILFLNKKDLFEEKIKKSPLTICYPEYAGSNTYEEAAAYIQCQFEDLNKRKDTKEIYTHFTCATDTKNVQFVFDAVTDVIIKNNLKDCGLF
Chain of Cytochrome P450 2D6 (Homo sapiens) (P10635 whole entry, looked up): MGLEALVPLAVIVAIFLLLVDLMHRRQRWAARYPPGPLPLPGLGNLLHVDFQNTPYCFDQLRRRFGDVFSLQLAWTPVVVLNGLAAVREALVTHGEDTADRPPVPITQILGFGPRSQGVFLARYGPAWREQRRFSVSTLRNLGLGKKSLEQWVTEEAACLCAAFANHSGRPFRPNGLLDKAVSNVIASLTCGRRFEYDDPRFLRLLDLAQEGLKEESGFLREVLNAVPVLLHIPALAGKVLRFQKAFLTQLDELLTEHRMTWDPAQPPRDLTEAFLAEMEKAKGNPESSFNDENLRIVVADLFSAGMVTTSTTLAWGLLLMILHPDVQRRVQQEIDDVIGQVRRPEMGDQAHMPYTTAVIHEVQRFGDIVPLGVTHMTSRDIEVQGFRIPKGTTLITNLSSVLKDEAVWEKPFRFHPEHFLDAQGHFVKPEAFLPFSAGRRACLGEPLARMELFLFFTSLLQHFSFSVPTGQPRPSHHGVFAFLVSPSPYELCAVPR

Consider `COc1ccc(C2Sc3ccccc3N(CCN(C)C)C(=O)C2OC(C)=O)cc1` (stereo not drawn), for which the outcome in assay [1] and in [2] was inactive.
As to `CCN(CC)CCNC(=O)c1ccc(N)cc1`, the result in assay [3], in assay [1], in assay [2] and in assay [5] was inactive. The Potency result in assay [4] and in assay [6] was “inactive” each time.
For `CC/C(=C(\c1ccccc1)c1ccc(OCCN(C)C)cc1)c1ccccc1`, the call in assay [3], in assay [1] and in assay [2] was inactive. Moreover, the results for the Potency in assay [7] and in assay [8] were 10 µM (active) and 50.1 µM (active), respectively. In addition, in [6], the Potency entry was “inactive”.
Consider `Cc1cccc(C)c1OCC(C)N` (stereo not drawn), for which the call in assay [1] and in assay [2] was inactive.
Regarding `COc1ccc(-c2coc3cc(O)ccc3c2=O)cc1`, the Potency result in assay [9] and in assay [10] was “inactive” in each case. Further, the compound was classed as inactive in [11], in [1] and in assay [2].
With `COc1ccc(Cc2nccc3cc(OC)c(OC)cc23)cc1OC`, the outcome in assay [3] was inactive. In assay [6], the Potency entry is “inactive”.
In the case of `O=C1C(Cl)=C(NCCN2CCOCC2)C(=O)c2ncccc21`, the Potency in assay [10] is 2.51 µM (active). Also, in assay [11], the call was inactive.
With `O=c1cc(-c2ccccc2)oc2cc(O)cc(O)c12`, the Potency in [10] was 7.94 µM (active) and inactive and 2.51 µM (active); in assay [12], 794 nM (active). In addition, the call in assay [11], in [1] and in [2] was inactive.
As to `O=c1cc(-c2ccccc2)oc2cc(O)c(O)c(O)c12`, the results for the Potency in assay [9], in assay [13] and in assay [12] were 5.01 µM (active), 31.6 µM (active) and 5010 nM (active), respectively. The call in assay [11] and in assay [1] was inactive.
For `Clc1ccc(Cn2c(CN3CCCC3)nc3ccccc32)cc1`, the outcome in [3], in assay [11] and in [5] was inactive. The Potency is 1.26 µM (active) and 794 nM (active) in assay [13]; 199 nM (active) in [12]. In addition, the Potency entry in assay [4] and in assay [6] was “inactive” each time.
Turning to `COc1ccc(-c2coc3cc(O)cc(O)c3c2=O)cc1`, in [9], the Potency entry is “inactive”. Moreover, the results for the Potency in [10], in assay [13] and in assay [12] were 20 µM (active), 31.6 µM (active) and 7940 nM (active), respectively. Also, the outcome in assay [11], in assay [1] and in assay [2] was inactive.
Take `CC1(C)CCC2=C(O1)c1ccccc1C(=O)C2=O`: in [3], the compound was classed as inactive. For the same compound, the Potency in assay [14] is 8.91 µM (active); in assay [7], 1.58 µM (active). Besides, the Potency result in [6] is “inactive”.
Regarding `NC(N)=Nc1nc(CSCC/C(N)=N/S(N)(=O)=O)cs1`, in [3], the compound was called inactive. Besides, the Potency entry in assay [4] and in [6] was “inactive” throughout.
In the case of `Nc1ncnc2c1ncn2[C@@H]1O[C@H](CO)C[C@@H]1O`, the Potency result in [10] is “inactive”.
Regarding `O=C1C[C@@H](c2ccc(O)cc2)Oc2cc(O)cc(O)c21`, the Potency result in [13] was “inactive”.
As for `COCCCCC(=NOCCN)c1ccc(C(F)(F)F)cc1`, the result in assay [11], in assay [15] and in assay [5] was inactive. Further, the Potency is 3.98 µM (active) in assay [13] and 63.1 nM (active) in assay [12]. The Potency result in assay [4] and in assay [6] was “inactive” throughout.
In the case of `COc1cc(O)c2c(c1)C(=O)c1cc(C)cc(O)c1C2=O`, the Potency result in assay [10] was “inactive”. Also, the compound was called inactive in assay [1] and in assay [2].
Turning to `O=C(O)CCc1nc(-c2ccccc2)c(-c2ccccc2)o1`, the outcome in [3], in assay [1] and in [2] was inactive. Also, the Potency entry in assay [4] and in [6] was “inactive” each time.
For the compound `CCCCCCCCCCCC1=C(O)C(=O)C=C(O)C1=O`, the Potency was 25.1 µM (active) in assay [9]; “inactive and 2 µM (active)” in assay [13]. Moreover, in [10], the Potency result was “inactive”. The outcome in [1] and in assay [2] was inactive.

Values taken from PubChem BioAssay (NCATS).
